Calls of active or inactive are those of the source. Unless noted, how the calls were made is not given here.
What was measured:
[1] = tested on: XIP peptide (Xip251-270) binding; assay: small-molecule binders of XIP peptide, primary screen, biochemical, small-molecule microarray, fluorescence 635/667 nm, 0.1 µg/mL protein (AID 1182); settings: fluorescent protein binding, 635 nm, higher = more signal, called active from +8 up or from −8 down
[2] = tested on: XIP peptide (Xip251-270); assay: small-molecule binders of XIP peptide, primary screen, biochemical, small-molecule microarray, fluorescence 635/667 nm, 0.5 µg/mL protein (AID 1183); settings: small-molecule microarray binding, fluorescence 635 nm; higher = more signal
[3] = Plasmodium falciparum growth inhibition, primary screen, strain 3D7, DAPI fluorescence, 100 nL (AID 1184);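 further: parasites grown inside human red blood cells in medium with human serum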; settings: P. falciparum 3D7 growth, 3 d, higher = more signal
[4] = molecular target: Homeobox protein Hox-A13 (Mus musculus) (UniProt Q62424); assay: inhibitors of HoxA13-DNA binding, primary screen, biochemical, fluorescence polarization, labeled oligonucleotide (AID 1185); settings: 15 min, higher = more signal, called active from +8 up or from −8 down
Sequence of Homeobox protein Hox-A13 (Mus musculus) (Q62424 whole entry, looked up): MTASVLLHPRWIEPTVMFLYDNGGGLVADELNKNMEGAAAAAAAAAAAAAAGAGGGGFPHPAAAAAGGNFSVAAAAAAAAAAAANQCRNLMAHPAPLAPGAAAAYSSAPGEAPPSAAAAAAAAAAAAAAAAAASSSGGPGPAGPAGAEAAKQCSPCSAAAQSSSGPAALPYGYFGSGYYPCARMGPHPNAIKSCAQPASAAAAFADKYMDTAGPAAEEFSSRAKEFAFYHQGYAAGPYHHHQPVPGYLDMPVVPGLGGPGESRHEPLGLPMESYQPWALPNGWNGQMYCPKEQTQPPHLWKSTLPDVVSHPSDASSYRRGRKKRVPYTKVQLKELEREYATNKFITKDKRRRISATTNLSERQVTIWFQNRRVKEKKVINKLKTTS

[5] = inhibitors of hydroxyurea-induced Chk1 phosphorylation, primary screen, imaging, HeLa, phospho-Chk1 antibody, percent positive cells (AID 1186); settings: hydroxyurea-induced phospho-Chk1 immunofluorescence imaging, higher = more signal
[6] = inhibitors of hydroxyurea-induced Chk1 phosphorylation, primary screen, imaging, HeLa, phospho-Chk1 nuclear intensity (AID 1187); settings: hydroxyurea-induced phospho-Chk1 immunofluorescence imaging, higher = more signal

| Compound | composite z-score [1] | composite z-score [2] | z-score [3] | z-score [4] | z-score [5] | z-score [6] |
| --- | --- | --- | --- | --- | --- | --- |
| C=C(COC)/C(=C/C[C@@H](OC(=O)c1ccncc1)c1ccc(CO)o1)c1cc(C(=O)OC)ccc1OC | 0.215 (inactive) | 0.838 | -0.644 | -4.26 (inactive) | -0.255 (inactive) | -0.162 (inactive) |
| COC(=O)[C@]1(CCC(=O)OC(C)(C)C)N=C(c2ccc(OCCCO)cc2)O[C@@H]1c1ccccc1CN=[N+]=[N-] | 1.52 (inactive) | 0.767 | -2.03 | -0.506 (inactive) | 0.121 (inactive) | -0.0667 (inactive) |
| Oc1ccc2cc[n+](Cc3sc4ccccc4c3Cl)cc2c1 | 0.558 (inactive) | 0.904 | -1.11 | -4.76 (inactive) | -0.0224 (inactive) | -0.106 (inactive) |
| COCCOC(=O)N1C(=O)[C@@]2(c3cc(C#CCCO)ccc31)[C@H](C(=O)N1CCCCCCC1)[C@H]1C(=O)O[C@H](c3ccccc3)[C@H](c3ccccc3)N1[C@@H]2c1ccc(OCCO)cc1 | 1.29 (inactive) | 0.666 | -1.5 | -11 (active) | -0.201 (inactive) | 0.0919 (inactive) |
| Cc1ccc(S[C@]2(C(=O)NC3CC3)CC(=O)N(Cc3ccccc3)[C@@H]2c2ccc(CO)cc2I)cc1 | 0.135 (inactive) | 0.387 | -0.0873 | -2.79 (inactive) | 0.327 (inactive) | 0.794 (inactive) |
| CN(C)CCCCCCNC(=O)[C@@H]1C[C@@H]2C(=O)N[C@@H](Cc3ccccc3)C(=O)N2[C@@H]1c1ccc(O)cc1 | 0.594 (inactive) | 0.887 | -1.19 | -2.65 (inactive) | -0.165 (inactive) | 0.272 (inactive) |
| C[C@H]1C2[C@H](Cc3ccccc3)NC(=O)[C@]23C(=O)N[C@H](Cc2ccccc2)C(=O)N2CCC[C@H]2C(=O)NC/C=C\C/C=C/C3[C@@H]2O[C@]12C (some centres not stated) | 0.297 (inactive) | 0.192 | -0.227 | -6.27 (inactive) | -0.291 (inactive) | -0.104 (inactive) |
| C=CCN1C(=O)[C@@]2(CC=C)N=C(c3ccc(OCCCO)cc3)O[C@H]2c2ccccc21 | 0.881 (inactive) | 0.751 | -1.99 | -2.65 (inactive) | -0.772 (inactive) | -0.86 (inactive) |
| O=C(NCCN1CCOCC1)[C@@H]1c2ccccc2C(=O)N(C2CCCCC2)[C@H]1c1ccc(CO)cc1 | -0.403 (inactive) | 0.0759 | -1.23 | -4.02 (inactive) | -0.389 (inactive) | -0.611 (inactive) |
| C=CCC(OC(C)=O)[C@@H]1[C@@H](N(Cc2ccc(-c3cccc(C(F)(F)F)c3)o2)C(=O)c2ccc(C)cc2)c2cc(OCCCO)ccc2N1C(=O)Cc1ccc2ccccc2c1 (some centres not stated) | 0.332 (inactive) | -0.0506 | 0.337 | -0.62 (inactive) | -0.385 (inactive) | -0.709 (inactive) |
| N#Cc1ccc(NN2C(C(O)C(c3ccccc3)c3ccccc3)C=CC3C(=O)N(c4ccccc4)C(=O)C32)cc1 (configuration not stated) | 0.424 (inactive) | 0.646 | -0.231 | 1.55 (inactive) | 0.377 (inactive) | 0.484 (inactive) |
| NC(=O)NCC#Cc1ccc2c(c1)[C@]1(C(=O)N2)[C@H](c2ccccc2OCCO)N2[C@H](c3ccccc3)[C@H](c3ccccc3)OC(=O)[C@H]2[C@@H]1C(=O)Nc1nc2ccccc2s1 | 0.213 (inactive) | 0.324 | -1.89 | 1.61 (inactive) | 0.164 (inactive) | 0.212 (inactive) |
| O=C(c1ccccc1)N1C(=O)[C@@]2(Cc3ccccc31)N=C(c1ccc(OCCCO)cc1)O[C@H]2c1ccccc1 | 1.68 (inactive) | 0.841 | -2.09 | -5.9 (inactive) | 0.0794 (inactive) | 0.255 (inactive) |
| O=C1O[C@H](c2ccccc2)[C@H](c2ccccc2)N2[C@H]1[C@@H](C(=O)N1CCCCCCC1)[C@]1(C(=O)Nc3ccc(C#CC4=CCCCC4)cc31)[C@H]2c1ccc(OCCO)cc1 | 2.27 (inactive) | 0.77 | -2.33 | -15.4 (active) | 0.606 (inactive) | 1.04 (inactive) |
| O=C1c2ccccc2[C@](Cc2ccccc2I)(C(=O)NCCN2CCOCC2)[C@H](c2ccc(CO)cc2)N1C1CCCCC1 | 0.45 (inactive) | 0.652 | -1.79 | -5.61 (inactive) | 0.16 (inactive) | -6.65 (inactive) |
| C=CCOC(=O)[C@H]1[C@@H]2C(=O)O[C@@H](c3ccccc3)[C@@H](c3ccccc3)N2[C@@H](c2ccc(OCCOC(=O)[C@H]3C[C@H]4C(=O)N[C@@H](CCCCNC(C)=O)C(=O)N4[C@H]3c3cccc(OCCO)c3)cc2)[C@]12C(=O)Nc1ccccc12 | 0.899 (inactive) | 0.528 | -1.69 | -1.77 (inactive) | -0.843 (inactive) | -0.373 (inactive) |
| COC(=O)c1c(CC[C@@H](CO)NC(=O)NCCn2cc(C3(O)CCCC3)nn2)oc(C(C)=O)c1C(=O)OC | 0.333 (inactive) | -0.0213 | -0.72 | -1.9 (inactive) | 0.0528 (inactive) | -0.0849 (inactive) |
| CN(C)C(=O)[C@]1(Cc2ccccc2N=[N+]=[N-])N=C(c2ccc(OCCCO)cc2)O[C@@H]1c1ccccc1N=[N+]=[N-] | 1.31 (inactive) | 0.799 | -2.22 | -3.63 (inactive) | -1.13 (inactive) | -1.55 (inactive) |
| CCCCC(CC)C(O)C1C=CC2C(=O)N(Cc3ccccc3)C(=O)C2N1n1cnnc1 (configuration not stated) | 0.0978 (inactive) | 0.671 | -0.465 | -3.42 (inactive) | 0.419 (inactive) | -0.454 (inactive) |
| CC(C)CNC(=O)[C@@]1(Cc2ccccc2I)c2ccccc2C(=O)N(C2CCCCC2)[C@H]1c1ccc(CO)cc1 | 2.15 (inactive) | 0.696 | -1.15 | -3.77 (inactive) | 0.145 (inactive) | -0.0021 (inactive) |
| COc1cc2c(cc1OC)CN(C(=O)[C@H]1[C@@H]3C(=O)O[C@@H](c4ccccc4)[C@@H](c4ccccc4)N3[C@@H](c3ccc(O)cc3)[C@]13C(=O)Nc1ccc(C#CCCO)cc13)CC2 | 0.22 (inactive) | 0.798 | -1.56 | -3.49 (inactive) | 0.113 (inactive) | 0.393 (inactive) |
| C[C@@]1([C@@H](NC(=O)c2ccc(-c3ccccc3)cc2)c2ccc(Cl)cc2)C[C@H]1C1CCCCC1 | -0.223 (inactive) | 0.492 | -0.311 | -2.06 (inactive) | -0.273 (inactive) | 0.861 (inactive) |
| CCCCCCc1nc(-c2ccc(OC)nc2)cc2c1[Si](C(C)C)(C(C)C)O[C@H]2c1ccccc1 | -0.652 (inactive) | -0.487 | -0.421 | -2.62 (inactive) | -0.732 (inactive) | -0.722 (inactive) |
| CO[C@H]1O[C@H](CO)[C@@H](OC(=O)Nc2ccccc2)[C@H](OC(=O)Nc2ccccc2)[C@@H]1OC(=O)Nc1ccccc1 | 0.228 (inactive) | 0.642 | -1.43 | -6.12 (inactive) | 0.0303 (inactive) | 0.502 (inactive) |
| CCCCN1CC=CC23O[C@@H]4C=CCCOC(=O)C4[C@H]2C(=O)N(CCCCCCO)[C@@H]3C1=O (some centres not stated) | 0.249 (inactive) | 0.847 | -0.35 | -4.29 (inactive) | 0.809 (inactive) | 0.79 (inactive) |
| COC(=O)[C@@]1(CCS(=O)(=O)c2ccccc2)N=C(c2ccc(OCCCO)cc2)O[C@H]1c1ccccc1CN=[N+]=[N-] | 1.24 (inactive) | 0.769 | -2.07 | -0.977 (inactive) | -0.395 (inactive) | -0.74 (inactive) |
| CC[C@@H]1C=C(C(=O)O)[C@H](c2ccc(Br)cc2)N1S(=O)(=O)c1ccc(C)cc1 | 0.693 (inactive) | 0.159 | -0.737 | -3.11 (inactive) | -0.0321 (inactive) | 0.0367 (inactive) |
